Experimental data published in PMC6212790, “How bacterial xenogeneic silencer rok distinguishes foreign from self DNA in its resident genome”.
The full ranking holds about 33,000 sequences; the median of “e-score” is about -0.037, and the highest 2% start at about 0.34. Shown is part of a subset that was picked to be rich in the highest values.

Target: T1, GST-Rok (full length) (Bacillus subtilis subsp. subtilis str. …, UniProt O34857 1-191)
T1 sequence: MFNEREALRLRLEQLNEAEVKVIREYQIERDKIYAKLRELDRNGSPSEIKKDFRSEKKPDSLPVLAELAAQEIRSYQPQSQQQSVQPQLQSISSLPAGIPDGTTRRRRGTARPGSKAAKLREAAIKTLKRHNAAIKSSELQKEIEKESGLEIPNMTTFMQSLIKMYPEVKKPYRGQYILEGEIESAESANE
Test: protein binding microarray; Rok is a gene silencer of Bacillus subtilis; high values mean tight binding
Conditions: protein: recombinant; tags: GST (pTH5325, pDEST15-Magic modified); dsDNA, one strand shown
Summary of the method: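 Each has a 25-mer constant primer and a 35-mer variable part from a de Bruijn sequence of order 10, covering every non-palindromic 8-mer at least 32 times (palindromic 16). Preference for each 8-mer is given as a rank-based, unitless enrichment score (E-score). Its range runs from 0.5 (most favored) to −0.5 (most disfavored).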

First: AAAAACTC
Second: AAAAACTA
The binding signal of the first is lower: 0.0197 E-score for the first, 0.417 E-score for the second.

Going from GAAAACTC to CCAAACCA, the binding signal rises from -0.114 E-score to -0.0489 E-score.

Compared with ACAAACTA, GAAAACTA is lower in binding signal: 0.383 E-score for the first, 0.346 E-score for the second.

First: CCAAACTC
Second: GAAAACCA
The binding signal of the first is higher: -0.0373 E-score for the first, -0.118 E-score for the second.

Going from GAAGAAGA to CACGCTGA, the binding signal falls from -0.113 E-score to -0.189 E-score.

First: CATACCGC
Second: CCGATTTC
The binding signal of the first is higher: -0.0931 E-score for the first, -0.187 E-score for the second.

First: ACATAAAC
Second: AAAAGTTC
The binding signal of the first is higher: 0.257 E-score for the first, 0.114 E-score for the second.

Compared with ACGCAGTA, AGGATTCA is lower in binding signal: 0.125 E-score for the first, -0.117 E-score for the second.

Going from AACCAGCT to GCAAACTA, the binding signal rises from -0.112 E-score to 0.386 E-score.

First: CAAAACTA
Second: TAAAACTA
The binding signal of the first is higher: 0.383 E-score for the first, 0.375 E-score for the second.

Going from TAAAACGA to GCAAACCA, the binding signal falls from 0.111 E-score to -0.161 E-score.

Going from CAAAACTG to TAAAACAA, the binding signal rises from -0.0906 E-score to 0.203 E-score.

Compared with CAAAACTC, GCAAACAA is lower in binding signal: 0.0709 E-score for the first, -0.152 E-score for the second.

First: ATGGCTTA
Second: AGAATTCA
The binding signal of the first is lower: 0.0565 E-score for the first, 0.0872 E-score for the second.

Compared with ACCCTCGC, ATAACTTG is higher in binding signal: -0.0467 E-score for the first, 0.289 E-score for the second.

First: GCATAGGC
Second: CTATATAG
The binding signal of the first is lower: -0.0277 E-score for the first, 0.402 E-score for the second.

Going from ATCTATAG to ATATAGCA, the binding signal falls from 0.313 E-score to 0.213 E-score.

Compared with CTATAGAG, ATATAGCC is lower in binding signal: 0.0607 E-score for the first, -0.000533 E-score for the second.

Compared with ATATATAG, CCATATAG is lower in binding signal: 0.416 E-score for the first, 0.0758 E-score for the second.

Going from ATATAGGG to ATATAGCG, the binding signal rises from -0.0461 E-score to 0.349 E-score.

Going from AGTTATGG to CAGCTAGA, the binding signal falls from 0.209 E-score to 0.0847 E-score.

Going from AACTTCAC to CCTAACGA, the binding signal falls from -0.0432 E-score to -0.117 E-score.

Compared with ATTTTGCC, GATCTGAA is lower in binding signal: 0.0261 E-score for the first, -0.0373 E-score for the second.

Compared with CATGCCGA, ACTCTACT is higher in binding signal: 0.0242 E-score for the first, 0.27 E-score for the second.

Compared with CATCTACC, AATCTACG is higher in binding signal: 0.291 E-score for the first, 0.311 E-score for the second.

Going from ACTCTACC to AATCTAAC, the binding signal rises from -0.0638 E-score to 0.189 E-score.

Going from AATCTACT to GATCTACC, the binding signal falls from 0.432 E-score to 0.382 E-score.

Compared with AATCTACC, GATCTAAC is lower in binding signal: 0.437 E-score for the first, 0.12 E-score for the second.

Going from AGTTATTC to ACCTTAAC, the binding signal falls from 0.069 E-score to -0.0118 E-score.

Compared with CATGGTAC, GTTTAACA is lower in binding signal: 0.13 E-score for the first, 0.108 E-score for the second.

Going from AATTCAGA to CACTCAAC, the binding signal falls from 0.0748 E-score to -0.00301 E-score.

Compared with CAGCATTC, GTGGCTGA is lower in binding signal: 0.0234 E-score for the first, -0.0523 E-score for the second.

Compared with AGAAAAAG, ATTTATGG is higher in binding signal: 0.0648 E-score for the first, 0.218 E-score for the second.

Compared with ATTTATTC, AGTTATAC is higher in binding signal: 0.219 E-score for the first, 0.329 E-score for the second.

Going from ATTTATAC to ATTTATAA, the binding signal falls from 0.356 E-score to 0.333 E-score.

Going from ATTTATTG to ATTTATTA, the binding signal falls from 0.348 E-score to 0.312 E-score.

First: ATTTATAG
Second: CTTTATAC
The binding signal of the first is higher: 0.398 E-score for the first, 0.226 E-score for the second.

Going from CATTAGGC to AGAGTGGA, the binding signal rises from -0.146 E-score to -0.109 E-score.

First: AACCAGAG
Second: AACTACCC
The binding signal of the first is lower: -0.187 E-score for the first, 0.292 E-score for the second.

Going from AACTATCG to ACCTACCT, the binding signal falls from 0.316 E-score to 0.271 E-score.

Compared with TCCTACCA, TACTACCA is higher in binding signal: 0.175 E-score for the first, 0.386 E-score for the second.

Compared with GACTACCA, CACTACCA is higher in binding signal: 0.095 E-score for the first, 0.221 E-score for the second.

First: AACTACCA
Second: CACTACCG
The binding signal of the first is higher: 0.432 E-score for the first, 0.0654 E-score for the second.

Compared with AACTACCT, TGCTACCA is lower in binding signal: 0.416 E-score for the first, 0.152 E-score for the second.

Compared with AACTACCG, GGACTCTA is lower in binding signal: 0.417 E-score for the first, -0.165 E-score for the second.

Compared with CTACAGGA, ACAAGCCT is lower in binding signal: -0.04 E-score for the first, -0.083 E-score for the second.

First: CTCTCACA
Second: AGACGCAA
The binding signal of the first is lower: -0.156 E-score for the first, -0.089 E-score for the second.

Going from GCCATTCA to ACCGAGCG, the binding signal falls from 0.0688 E-score to -0.175 E-score.

Compared with CTTAGTAC, GGTAGTAC is higher in binding signal: 0.206 E-score for the first, 0.339 E-score for the second.

First: AGTAGTAC
Second: AGTAGTGC
The binding signal of the first is higher: 0.336 E-score for the first, 0.0725 E-score for the second.

Compared with GGTAGGAC, CGTAGTAC is higher in binding signal: 0.0568 E-score for the first, 0.202 E-score for the second.

Compared with CTCAACTA, CATGGAGA is lower in binding signal: 0.13 E-score for the first, 0.0828 E-score for the second.

Going from CATGCGGC to ACATGCCA, the binding signal rises from -0.125 E-score to 0.0568 E-score.

Compared with ACATGCTA, GCATGCTA is lower in binding signal: 0.365 E-score for the first, 0.111 E-score for the second.

Compared with CCATGCTA, ACCTATGA is higher in binding signal: 0.073 E-score for the first, 0.118 E-score for the second.

Going from ATAAGTGA to GTATTTGA, the binding signal falls from 0.123 E-score to 0.0869 E-score.

Going from CTATTTTA to GTATTTTA, the binding signal rises from 0.325 E-score to 0.411 E-score.

Compared with ATATTTTC, GTATTTAA is lower in binding signal: 0.326 E-score for the first, 0.285 E-score for the second.

Compared with ATATTTTA, CTATTTCC is lower in binding signal: 0.412 E-score for the first, 0.18 E-score for the second.

First: ATATTTTG
Second: CTATTTTC
The binding signal of the first is lower: 0.297 E-score for the first, 0.344 E-score for the second.

First: GTGACGTA
Second: CCTGGTCA
The binding signal of the first is higher: 0.0931 E-score for the first, -0.133 E-score for the second.

Compared with GAAGTAGC, GGTCGGGA is lower in binding signal: 0.182 E-score for the first, -0.156 E-score for the second.

Going from CCCGACGA to AGCACTAA, the binding signal falls from -0.104 E-score to -0.126 E-score.

Compared with CAATAGAC, AAAAGCGC is lower in binding signal: 0.089 E-score for the first, -0.0281 E-score for the second.

Compared with ATGATATG, ATGATAGC is higher in binding signal: 0.172 E-score for the first, 0.179 E-score for the second.

Compared with ATGATATA, ATGATAGA is lower in binding signal: 0.389 E-score for the first, 0.342 E-score for the second.

Compared with ATGATAGG, CTGATATA is higher in binding signal: 0.0932 E-score for the first, 0.204 E-score for the second.

Compared with AATTCGTA, GTAGTAAA is higher in binding signal: 0.263 E-score for the first, 0.348 E-score for the second.

Going from ATAGTAAT to ATAGTAAG, the binding signal falls from 0.392 E-score to 0.282 E-score.

First: GAAGTAAA
Second: GGAGTAAA
The binding signal of the first is higher: 0.237 E-score for the first, -0.112 E-score for the second.

First: AGAGTAAT
Second: ATAGTCTG
The binding signal of the first is lower: 0.197 E-score for the first, 0.347 E-score for the second.

Compared with ATAGTCTA, ATAGTCTC is lower in binding signal: 0.0771 E-score for the first, 0.0365 E-score for the second.

First: ATAGTAAC
Second: GTAGTAAC
The binding signal of the first is higher: 0.366 E-score for the first, 0.321 E-score for the second.

Compared with CTAGTAAC, CATAGGGA is lower in binding signal: 0.303 E-score for the first, -0.158 E-score for the second.

Compared with AGCCATAT, CTGTCCAC is lower in binding signal: 0.162 E-score for the first, -0.116 E-score for the second.

Compared with GAAGAGTA, GCAGCTTA is lower in binding signal: 0.266 E-score for the first, -0.093 E-score for the second.

Compared with GCTCGAAC, TCCTTAAA is lower in binding signal: -0.0353 E-score for the first, -0.0816 E-score for the second.

Going from ATAGTAAA to TTAGTAAA, the binding signal falls from 0.397 E-score to 0.237 E-score.

Going from ATAGTATA to CTAGTAAA, the binding signal rises from 0.278 E-score to 0.328 E-score.

Compared with ATAGTATG, ATAGTATC is lower in binding signal: 0.359 E-score for the first, 0.321 E-score for the second.

Going from AGATTCAA to AACTTTCG, the binding signal falls from 0.0974 E-score to -0.0406 E-score.

Going from ATTCGTTA to CAAGTTGC, the binding signal falls from 0.228 E-score to -0.00109 E-score.

Going from ATAATGTA to ATAATGTC, the binding signal falls from 0.4 E-score to 0.175 E-score.

Going from GTAATGAA to CTAATGTA, the binding signal rises from -0.0724 E-score to 0.184 E-score.

Going from GTAATGTA to ATAATGTG, the binding signal falls from 0.364 E-score to 0.201 E-score.

Going from ATTAACAG to TACCGCCA, the binding signal rises from 0.0334 E-score to 0.0353 E-score.
